# Screening data (PubChem BioAssay)
# The list is not random: actives were taken first. Their share in the collection is about 15%.
# RORgamma inh: ROR gamma (mouse) transcription inhibition; P51450; Drosophila S2 Gal4-RORgamma UAS-luciferase reporter, 20 h; Potency, µM (top dose mostly 53.6 µM), hits mostly inhibitors; 310,000 compounds, 5.4% hits; AID 2551; also: nearly all actives have a fitted effect of over 60% in size
# Target sequence (P51450 whole entry, looked up, the tested form may be a part): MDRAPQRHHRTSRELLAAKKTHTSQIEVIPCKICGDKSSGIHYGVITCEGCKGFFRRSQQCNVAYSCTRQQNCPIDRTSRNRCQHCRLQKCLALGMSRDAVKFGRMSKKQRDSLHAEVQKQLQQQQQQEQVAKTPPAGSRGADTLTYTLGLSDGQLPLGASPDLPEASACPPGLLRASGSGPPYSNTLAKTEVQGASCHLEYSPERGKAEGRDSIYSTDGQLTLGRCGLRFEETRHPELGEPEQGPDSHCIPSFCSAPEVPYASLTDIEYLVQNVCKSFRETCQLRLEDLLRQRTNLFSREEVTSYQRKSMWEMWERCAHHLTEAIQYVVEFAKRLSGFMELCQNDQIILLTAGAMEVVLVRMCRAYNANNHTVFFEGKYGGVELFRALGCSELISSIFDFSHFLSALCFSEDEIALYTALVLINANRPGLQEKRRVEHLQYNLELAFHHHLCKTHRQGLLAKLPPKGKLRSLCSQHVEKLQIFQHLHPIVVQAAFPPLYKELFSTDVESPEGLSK
#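 In this cell-based reporter format, copper sulfate (700 uM final) drives Gal4–ROR gamma fusion expression from a metallothionein promoter in Drosophila Schneider cells; compounds preincubated 1 hr, reporter read after 20 hr at ambient temperature.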
# DT40 TDP1 CPT: growth inhibition of DT40 Tdp1-/-;hTDP1 cells with camptothecin (screen for TDP1 inhibitors) | chicken DT40 Tdp1-/-;hTDP1 cells + 20 nM CPT, ATP luminescence, 48 h | Potency, µM (titrated, usually from 46.2 µM), actives largely listed as inhibitors | 420,000 compounds, 12% hits; also: nearly all actives have a fitted effect of over 55% in size
#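 Chicken DT40 Tdp1-/- cells complemented with human TDP1, 400 cells/well, exposed to compounds plus 20 nM camptothecin for at least 48 h at 37 C; viability read as ATP content by CellTiter-Glo luminescence.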
# ELG1 repair inh: blocks ELG1-dependent DNA repair in HEK293T cells. HEK293T ELG1-luciferase reporter, luminescence, 16 h; DNA damage induced by 5-fluorouridine. Potency, µM (top dose mostly 46.1 µM), usual class: inhibitors. 330,000 compounds, 2.3% hits; also: nearly all actives have a fitted effect of over 55% in size
#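 Luminescence from the luciferase reporter, measured 30 min after ONE-Glo reagent at room temperature, was the read-out. Beforehand, 2,000 cells per well were exposed for 16 hr at 37 °C to 5-fluorouridine together with compound or vehicle.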
# 12-LOX inh: inhibitors of human 12S-lipoxygenase ALOX12. Potency, µM (series often up to 108 µM), usual class: inhibitors. purified 12hLO, xylenol orange hydroperoxide absorbance. 580,000 compounds, 1.1% hits. AID 1671190
#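 Hydroperoxide product was detected by ferrous iron/xylenol orange as the 573 to 405 nm absorbance ratio. Arachidonic acid at 40 uM (final) was turned over for 30 min at room temperature by 150 nM human 12hLO, pH 7.0 Hepes buffer, after 15 min compound preincubation.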
# Gal4-VP16 FLuc: inhibits Gal4-VP16 luciferase reporter, ROR gamma counter-screen; Drosophila S2 Gal4-VP16 UAS-luciferase, luminescence, 20 h; Potency, µM (titrated, usually from 53.6 µM), usual class: inhibitors; 310,000 compounds, 3.5% hits; AID 2546;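 also: Gal4-VP16 expression switched on by copper sulfate through the metallothionein promoter; nearly all actives have a fitted effect of over 50% in size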
# TDP1 cell noCPT: qHTS for Inhibitors of human tyrosyl-DNA phosphodiesterase 1 (TDP1): qHTS in cells in absence of CPT; DT40 Tdp1-/- hTDP1 cells, no CPT, ATP luminescence, 48 h; AID 686978, 2013; Potency, µM (series often up to 46.2 µM), hits mostly inhibitors; 420,000 compounds, 15% hits; also: nearly all actives have a fitted effect of over 55% in size
#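 Stably hTDP1-transfected Tdp1-null chicken DT40 cells were treated with library compounds minus camptothecin and grown for at least 48 hr at 37 °C, after which cellular ATP was quantified by luminescence.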
# A number is an active result; – = inactive; ? = inconclusive; · = no result given; [ ] = remark or other dose. Calls follow the shape of the dose curve; as a rule, active = well fitted curve in the direction sought with a large enough effect; inconclusive = small, poorly fitted or top-dose-only effect, or another doubt; inactive = no such curve, though single readings can be large; an effect the other way counts as inactive or inconclusive.
SMILES,RORgamma inh,DT40 TDP1 CPT,ELG1 repair inh,12-LOX inh,Gal4-VP16 FLuc,TDP1 cell noCPT
COc1ccc(CCNC(=O)c2ccc3c(c2)N(Cc2ccccc2F)C(=O)c2ccccc2S3(=O)=O)cc1OC,·,16µM,·,–,·,10µM
COc1ccc(CCn2c(Br)nc3c2c(=O)n(C)c(=O)n3C)cc1,·,·,·,–,·,·
COCCNC(=O)c1ccc(S(=O)(=O)N2CCCc3ccccc32)cc1,–,–,?,–,15.8µM,–
COc1ccc(Cl)cc1NC(=O)COC(=O)c1cc(C)oc1C,·,?,–,–,·,3.3µM
CC(CCCC(C)(C)O)NC(=O)c1cc(COc2ccc3ncccc3c2)on1 (configuration not stated),7.94µM,8.2µM,2.59µM,–,5.62µM,4.61µM
CCOCCOC1CCN(C(=O)c2cc3ccccc3[nH]2)CC1,·,·,·,–,·,·
CC1CN(S(=O)(=O)c2cccc(C(=O)OCC(=O)NCc3ccccc3)c2)CC(C)O1 (configuration not stated),·,?,–,–,·,?
Cc1ccc(N(Cc2cccs2)C(=O)Nc2cccc(Cl)c2)cc1,·,?,·,–,·,?
CC(C)(CN1CCC(Cc2cccc(C(=O)O)c2)C1)N1CCOCC1 (configuration not stated),·,·,·,–,·,·
CCC(=O)N1Cc2ccccc2CC2(CCN(Cc3cccnc3)C2)C1 (configuration not stated),·,·,·,–[6.33 µM],·,·
CNC(=O)CN(C)c1nc(C(F)(F)F)nc2ccccc12,·,·,·,–,·,·
Cc1cc(C(=O)N(C)C2CCS(=O)(=O)C2)c2ccc(F)cc2n1 (configuration not stated),·,·,·,–,·,·
CCN(CC)S(=O)(=O)c1ccc(C)c(NC(=S)N2CCN(c3ccccn3)CC2)c1,–,18µM,16µM,–,–,15µM
COc1cc(NC(=O)CN(C)S(=O)(=O)c2ccc3c(c2)CCCC(=O)N3)cc(OC)c1OC,·,·,·,–,·,·
O=C1CC(N(CCc2ccccc2)C(=S)Nc2cc(Cl)ccc2Cl)C(=O)N1c1c(Cl)cccc1Cl (configuration not stated),–,16µM,–,?,–,10µM
COC(=O)c1c(-c2cccs2)csc1NC(=O)COc1c(C)ccc(C)c1C,·,?,·,–,·,?
CC(C)C[C@H](NC(=O)c1nc[nH]c1C(=O)N1CCc2ccccc2C1)C(=O)OCc1ccccc1,?,?,–,–,?,?
CCOC(=O)C1CCN(Cc2cc(=O)oc3ccc(C)cc23)CC1,·,·,·,–,·,·
CN(CC1CCOCC1)C(=O)Nc1cc(F)ccc1F,·,·,·,–,·,·
O=C(C1=C[C@H](c2ccc3c(c2)OCO3)C[C@H](OCc2ccc(CO)cc2)O1)N1CCOCC1,–,–,–,–,–,–
CN(c1ccccc1)S(=O)(=O)c1ccc(C(=O)Nc2nnc(-c3ccco3)o2)cc1,0.71µM,15µM,16µM,?,1.1µM,21µM
O=C(C[C@H]1C(=O)N(Cc2ccccc2)C[C@@H]1Cc1ccccc1)Nc1ccc(Br)cc1,·,–,·,–,·,?
COc1cc(-c2cc3nc(NCc4cccs4)ccn3n2)cc(OC)c1OC,·,10µM,·,–,·,10µM
COc1ccc(C(=O)NCC(c2cccs2)S(=O)(=O)c2cccs2)cc1 (configuration not stated),·,?,·,–,·,16µM
Cc1noc(C)c1S(=O)(=O)NC(=O)C1(C)CCN1C(=O)CC(c1ccccc1)c1ccccc1 (configuration not stated),·,9.2µM,·,?,·,21µM
SMILES,RORgamma inh,DT40 TDP1 CPT,ELG1 repair inh,12-LOX inh,Gal4-VP16 FLuc,TDP1 cell noCPT
Cc1cccc(N2CCN(C(=O)c3ccc4c(c3)CCN4S(C)(=O)=O)CC2)c1C,–,13µM,?,–,–,?
O=C(c1cn(CCC2CCCCN2)nn1)N1CCc2nc[nH]c(=O)c2CC1 (configuration not stated),·,·,·,–,·,·
Cc1nc2ccccc2nc1COC(=O)c1cnc2ccccc2n1,·,·,·,–,·,·
CCCOc1ccc(C(CC(=O)c2ccc(C)cc2)S(=O)(=O)c2ccc(C)cc2)cc1 (configuration not stated),·,·,·,–,·,·
Cn1c(=O)c2c(nc(NCC3CCCO3)n2C)n(C)c1=O (configuration not stated),–,–,–,–,–,–
NS(=O)(=O)C#Cc1ccccc1,5.6µM,·,·,–,?,·
